Source: PubChem BioAssay AID588334 (Broad Institute, 2011)
The campaign covered roughly 300,000 compounds. About 2,300 (0.77%) were called active. Shown is part of a subset that was picked to be rich in actives. Values without a mark were called inactive.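 How the source made its calls: active means mean activation of at least 80% with every replicate also reaching 80%; inconclusive means mean reaches 80% but some replicate falls short; inactive means the rest.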

assay: activators of MITF-driven TRPM1 promoter reporter, primary screen, cell-based, SK-MEL-5, luciferase, single point (AID 588334); conditions: SK-MEL-5 TRPM1-promoter luciferase, 24 h; at 12.5 µM; active compounds read high; % of positive control, neutral wells = 0;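 further: 0% = neutral control wells and 100% = parthenolide positive control wells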

Compound | activation
COC(=O)C1C(=O)c2c([nH]c(C(=O)OCCSC)c2C)CC1C (stereo unspecified) | 92.2% (active)
O=C(NCCC1=CCCCC1)C1CCN(Cc2cnn(-c3ccccc3)c2-n2cccc2)CC1 | 11.4%
CC(C)(C)c1nnc2sc(SCC(O)=C(C#N)c3nc4ccccc4[nH]3)nn2c1=O | 7.19%
COc1ccccc1OCc1ccc(C(=O)N2CCN(C)CC2)o1 | 1.8%
CCC(=O)Oc1cccc(C(=O)Nc2ccc(-c3nnc(-c4ccco4)o3)cc2)c1 | 85.5% (active)
O=C(OCC(=O)N1CCCC1)c1ccco1 | 4.95%
Cc1ccc(OCc2cc(C(=O)N(C)CCc3ccccc3)no2)cc1C | 111% (active)
C=CC(=O)Nc1ccc(Nc2ccnc(Nc3ccc(N4CCN(C)CC4)cc3)n2)cc1 | -13.2%
COc1ccc(-c2c(C#Cc3ccccc3)c3ccccc3n2C)cc1 | 85.9% (active)
Cc1c(C(N)=O)sc2ncn(CCOc3ccccc3)c(=O)c12 | 17.3%
COc1ccc(C(=O)NC2=NCCS2)c(OC)c1 | 33.9%
c1ccc2c(CSCc3nc4ccccc4[nH]3)cccc2c1 | -9.4%
Cc1ccc(Cn2c(C)c3cnn(CC(=O)NCCN4CCOCC4)c(=O)c3c2C)cc1 | -2.1%
O=C(NC1CCCCC1)c1ccc(-c2ccc(Cl)cc2)o1 | 111% (active)
CCC1([N+](=O)[O-])COC(c2ccc(C(C)C)cc2)OC1 (stereo unspecified) | 53.9%
COc1ccc(CNC(=O)C[C@H]2C[C@H](C(=O)N3CCOCC3)[C@@]3(CCC4CCCC4)c4[nH]c5ccc(Cl)cc5c4CCN3C2=O)cc1OC | -70.8%
COC(=O)c1ccc(NCc2cc(O)ccc2O)cc1 | 3%
O=C(Cc1ccc(NC(=O)C2CCCN(C(=O)C3CCCCC3)C2)cc1)Nc1cccc(C(=O)N2CCCCC2)c1 (stereo unspecified) | 2.88%
O=C(NCc1ccccc1)c1cccc(NC(=O)C2CCCCC2)c1 | -5.07%
CCC(CO)Oc1cc(NC(=O)c2cccc3ccccc23)c2ncn(C(C)C)c2c1 (stereo unspecified) | -4.63%
C/C(=C\C(=O)c1cccnc1)Nc1ccc(C)c(C)c1 | 104% (active)
CCN1CCC(O)(/C=C/c2ccc(C)cc2)C(C(=O)/C=C/c2ccc(C)cc2)C1 (stereo unspecified) | -75.9%
Cc1ccc2nc(N3C(=O)C(O)=C(C(=O)c4ccco4)C3c3cccc(O)c3)sc2c1 (stereo unspecified) | 10%
O=C(NNc1ncnc2c1cnn2-c1ccccc1)c1ccco1 | 2.51%
CC(=C/c1ccccc1)/C=N/NC(=O)c1cc(C)oc1C | 25.1%
Cc1nc2cc(NC(=O)NC3CC3)ccc2n1C | 13.8%

Compound | activation
Cc1ccc(S(=O)(=O)N2CCN(C(=O)COC(=O)/C=C/c3cccc(Cl)c3)CC2)c(C)c1 | 4.12%
COc1ccc(-c2nnc(-c3ccc4ccccc4c3)o2)cc1 | 93.8% (active)
Cc1ccc(C(=O)Nc2nnc(-c3cccs3)s2)cc1C | 87.8% (active)
CCCN(CCC)S(=O)(=O)c1cc2c(cc1Br)CCN2C(=O)CC | 3.88%
O=C(/C=C/c1ccc(Cl)cc1)Nc1ccc(S(=O)(=O)Nc2ncccn2)cc1 | -11.3%
Clc1ccccc1SCc1nc2ccccc2[nH]1 | 98.6% (active)
CCOc1ccc(C(=O)Nc2cccc(SC)c2)cc1 | 84.3% (active)
O=C(NCCc1ccccc1)c1ccc2c(c1)N(Cc1ccccc1)CCS2 | 39.9%
CCc1ccc(C(=O)COC(=O)c2ccco2)cc1 | 99.6% (active)
C/C(CC(=O)Nc1cccc(F)c1)=N\NC(=O)C(=O)NC1CCCCC1 | -5.94%
CC(=O)Nc1ccc(-c2csc(NC=C3C(=O)OC(C)(C)OC3=O)n2)cc1 | 8.13%
CCOC(=O)C1CCCN(C(=O)C2CCN(S(=O)(=O)c3ccc(Cl)c(C(F)(F)F)c3)CC2)C1 (stereo unspecified) | -3.48%
O=C(O)C1CCCCC1C(=O)Nc1ccc(Cl)cc1 (stereo unspecified) | 20.2%
Nc1ccc(-c2nnc(-c3ccc(-c4ccccc4)cc3)o2)cc1 | 89.1% (active)
Cc1ccc(C(=O)O)c(NC=O)c1OCc1ccccc1 | 11%
O=C(Nc1nnc(C2CC2)s1)c1cc(Cl)sc1Cl | 6.39%
O=C(NCCc1ccccc1)c1cccc(NC(=O)c2ccccc2)c1 | 20.5%
Cc1cc(OCCCC(=O)Nc2cc(S(=O)(=O)N3CCOCC3)ccc2N2CCOCC2)ccc1Cl | 2.58%
COc1ccc(C(=O)NC2CCN(C(=S)Nc3ccccc3)CC2)cc1 | -0.484%
O=C(Cc1ccc(NC(=O)C2CCCN(C(=O)CCc3ccccc3)C2)cc1)Nc1ccc(C(=O)N2CCOCC2)cc1 (stereo unspecified) | 8.07%
COc1cc(C(=O)N2CCN(S(=O)(=O)c3ccc(C(C)C)cc3)CC2)ccc1OCC(=O)N1CCOCC1 | -0.869%
c1ccc(-c2nnc(SCc3nc4ccccc4[nH]3)o2)cc1 | -11.4%
CCc1ccc(NC(=O)Cn2ncn3c(cc4ccccc43)c2=O)cc1 | -8.34%
CSCCC(NC(=O)c1ccccc1)C(=O)N1CCN(Cc2ccc(Cl)cc2)CC1 (stereo unspecified) | -8.56%
Cc1ccc(OCCNC(=O)c2cccc(S(=O)(=O)N3CCN(Cc4ccccc4)CC3)c2)cc1 | -0.856%
COc1ccc(Nc2ccc3ccccc3c2)cc1 | 101% (active)

Compound | activation
O=[N+]([O-])c1ccc(COc2ccccc2CN2CCOCC2)cc1 | -8.16%
O=C(NN=Cc1ccc([N+](=O)[O-])cc1)C1CC1 | 17.3%
COc1ccccc1N(CC(=O)Nc1c(C)n(C)n(-c2ccccc2)c1=O)S(=O)(=O)c1ccccc1 | -1.77%
CC(C(=O)N1CCc2ccccc21)N(C)CC(=O)Nc1ccc(F)cc1 (stereo unspecified) | 13.5%
Nc1ccc(-c2nnc(-c3ccccc3)o2)cc1 | 27.8%
CN[C@H](C(=O)NC[C@H]1O[C@@H](n2cnc3c(N)ncnc32)[C@H](O)[C@@H]1O)[C@@H](C)OCc1ccccc1 | 17%
O=C(NC(=S)NC1CCCCC1)c1ccc(Cl)cc1 | 138% (active)
CN(C)c1ccc(CSc2ccccc2)cc1 | 106% (active)
c1ccc(CCc2nc(-c3ccncc3)no2)cc1 | 57.8%
O=C1CC[C@@H]2CC3(C[C@@H]4CCN1[C@H]24)Nc1cc([N+](=O)[O-])ccc1NC3=NC1CCCCC1 (stereo partly specified) | 3.73%
CCC1([N+](=O)[O-])COC(c2ccc(C)cc2)OC1 (stereo unspecified) | 1.68%
Cc1ccc(C(=O)NC(=S)Nc2ccccc2C)cc1 | 51.8%
FC(F)(F)c1cccc(N/N=C/c2ccccc2)c1 | 88.5% (active)
CN(C(=O)c1cccc(NC(=O)Cc2ccc(NC(=O)C3CCCN(C(=O)C4CC4)C3)cc2)c1)C1CC1 (stereo unspecified) | -7.94%
CC[C@]12c3[nH]c4ccc(Cl)cc4c3CCN1C(=O)[C@@H](CC(=O)NCCCOC)C[C@@H]2C(=O)N1CCN(C(=O)C2CC2)CC1 | -3.13%
O=C(c1cccc(S(=O)(=O)N2CCCCCC2)c1)N1CCN(Cc2ccccc2)CC1 | 4.94%
Cc1ccccc1C(=O)Nc1ccccc1Sc1ccccc1 | -5.99%
COc1ccccc1-c1sc2ccccc2c1C#CC1(O)CCCCC1 | 5.32%
Cc1cccc(OC(=O)c2sc3ncn(C)c(=O)c3c2C)c1 | 93.6% (active)
CS(=O)(=O)N1CCN(C(=O)Cc2ccccc2)CC1 | -6.87%
O=C1NC[C@@H](c2ccccc2)OC(=O)[C@H](Cc2ccc(F)cc2)CC/C=C/C[C@H]1CC(=O)N(CCO)Cc1ccccc1 | -2.43%
Cc1ccc(NC(=O)C(=O)NCc2ccco2)c(C)c1 | 72.2%
CCOC(=O)c1nc(Nc2ccc(C(=O)OC)cc2)c2ccccc2n1 | 8.95%
Cc1ccc(C(=O)NCCNS(=O)(=O)c2ccccc2)cc1 | 0.954%
COC(=O)[C@@]1(C)[C@H]2C(=O)N(Cc3ccccc3)C(=O)[C@H]2[C@H]2CN=C(SCC3CC3)N21 | -1.12%
O=c1c2ccccc2nnn1CSc1nnnn1-c1ccccc1 | 87.9% (active)

Compound | activation
CC1CCCN(c2ccc(C(=O)NCCc3ccccc3)cn2)C1 (stereo unspecified) | 126% (active)
COc1ccc2sc(-c3ccc(N(C)C)cc3)c(-c3ccc4cc[nH]c4c3)c2c1 | 102% (active)
Cc1ccc(NC(=O)COc2ccc(/C=N\NC(=O)c3cccnc3)cc2)cc1C | 13.6%
COC(=O)c1ccc(CNC(=O)Cn2cc(C)c(=O)[nH]c2=O)cc1 | 2.68%
C=CC[C@H](CC(=O)N(CCO)Cc1ccccc1)C(=O)N[C@@H](COC(=O)[C@@H](CC=C)Cc1ccc(F)cc1)Cc1ccccc1 | 8.2%
CCOc1ccc(Cn2nnc(C(=O)NCc3ccccc3)c2N)cc1 | 0.298%
O=C(CC1Sc2ccccc2NC1=O)NNc1ccc(Cl)c(Cl)c1 (stereo unspecified) | 9.23%
CSCCC(NC(=O)COc1ccccc1)C(=O)N1CCN(c2cccc(C(F)(F)F)c2)CC1 (stereo unspecified) | 8.6%
COc1ccc(CCNC(=O)c2ccccc2OCc2ccccc2)cc1 | -7.11%
O=C(COC(=O)c1ccccc1C(=O)c1ccccc1)c1ccco1 | 1.5%
CCc1c(Nc2ccccc2Cl)nc(N)[nH]c1=O | 0.399%
COc1cccc(C=CC(=O)C=CC=Cc2ccccc2)c1 | -4.72%
COc1ccc(Nc2ncnc3sc(C)cc23)cc1 | 68.5%
O=C1OCC2=C1C(c1ccc(Cl)cc1)c1cc3c(cc1O2)OCO3 (stereo unspecified) | 3.92%
Cc1nc2ccc(N)nc2nc1C | -1.9%
Cc1cc(C(=O)N/N=C/c2ccccc2[N+](=O)[O-])c(C)o1 | 84.3% (active)
Brc1ccc(CSc2ccc(-c3ccco3)nn2)cc1 | 71.9%
CN(C)C(=O)CCc1ccc2c3c([nH]c2c1)[C@]1(CCc2ccccc2)[C@@H](C(=O)N2CCCCC2)C[C@H](CC(=O)NCCC2=CCCCC2)C(=O)N1CC3 | -16.1%
Cc1ccn(-c2cccc(-n3ccc(C)n3)n2)n1 | 119% (active)
COc1ccc(C2=Nn3c(nnc3-c3ccccc3OC)SC2)cc1OC1CCCC1 | -62.2%
Cc1nn(-c2ccc([N+](=O)[O-])cc2)c(N)c1-c1ccccc1 | 97.5% (active)
O=c1ccn([C@@H]2O[C@H](CNS(=O)(=O)c3cc4ccccc4s3)[C@@H](O)[C@H]2O)c(=O)[nH]1 | -4.34%
COc1cc(NC(=O)c2[nH]cnc2C(N)=O)cc(C(=O)Nc2cccc(C(F)(F)F)c2)c1 | -88.9%
